High-throughput results: PubChem, National Center for Advancing Translational Sciences (NCATS)
PTAP TSG101 blk – qHTS Assay for Iinhibitors of HIV-1 Budding by Blocking the Interaction of PTAP/TSG101 | Tumor susceptibility gene 101 protein (Homo sapiens), Q99816 | Fluorescence polarization, FITC-PTAP peptide / Tsg101 binding | Potency, µM (top dose mostly 115 µM), without a hit: top-dose activity change, negative = inhibition, hits mostly inhibitors | 340,000 tested, under 10 active; active means well fitted inhibition curve with a large enough effect in the main read-out, with a control signal flat, not every such curve was filed as active; inconclusive means small, poorly fitted or top-dose-only effect, or effect the other way, or a change in a side signal; inactive means no such curve, though single readings can be large or run the other way; further: potency means the concentration at half of the fitted maximal effect; % of control where 0% means no effect
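Compounds were pin-transferred onto Tsg101 binding domain (10 uM final) in HEPES pH 7.5 buffer, then FITC-PTAP peptide was added at 50 nM final. After 20 min at RT, polarization reported peptide displacement across a qHTS concentration series.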
MmCpn inh – Inhibitors of TCP-1 ring complex (TRiC) of Methanococcus maripaludis (MmCpn): qHTS; Chaperonin Mm-Cpn (Methanococcus maripaludis); purified Mm-Cpn ATPase, ADP Transcreener TR-FRET; Potency, µM (top dose mostly 76.9 µM), for the others: at the top dose activity, negative = inhibition, hits mostly inhibitors; 330,000 compounds, 0.031% hits; active means well fitted inhibition curve with a large enough effect; inconclusive means small, poorly fitted or top-dose-only effect; further: potency means the concentration at half of the fitted maximal effect; on the % scale 0 is the no-effect control and ±100 the full control effect; nearly all actives have a fitted effect of over 80% in size
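Quantitative HTS used 25 nM Mm-CPN and 10 uM ATP in magnesium/KCl Tris buffer, pH 7.4, with 1 mM DTT. Hydrolysis ran 30 min at 37°C; ADP was read by HTRF.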
D3 antag – qHTS of D3 Dopamine Receptor Antagonist: qHTS. D(3) dopamine receptor (Homo sapiens), P35462. D3R cells, DiscoveRx beta-arrestin luminescence, antagonist mode; hits give low values. max response, negative = inhibition, %. 360,000 compounds, 2.5% hits. AID 652054, 2013; in the data active means max response below about -50%; inconclusive means no clear call, values can overlap the other calls; further: on the % scale 0 is the no-effect control and ±100 the full control effect
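Cells plated overnight at 1500 cells/well, then exposed to library compounds with dopamine controls for 90 minutes at 37 degrees C. DiscoveRx reagent added for 30–60 minutes at room temperature; luminescence read, quantitative HTS format.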
Rango dissoc inh – qHTS Assay for Inhibitors of RanGTP induced Rango (Ran-regulated importin-beta cargo) - Importin beta complex dissociation; Snurportin-1 (Homo sapiens) + GTP-binding nuclear protein Ran (Homo sapiens) + Importin …; Biochemical FRET Rango-importin beta, RanGTP-induced dissociation; Potency, µM (doses to about 46.1 µM), for inactives: top-dose activity change, negative = inhibition; 340,000 compounds, 0.071% hits; AID 540253, 2011; further: potency means the concentration at half of the fitted maximal effect; % of control where 0% means no effect; nearly all actives have a fitted effect of over 45% in size
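Rango/importin beta premix (0.1/0.25 uM final), PBS + 1 mM DTT + 0.02% Tween-20 + 0.1% BSA; cpd 5 min RT; FRET pre-read; + RanGTP-RCC1 (0.6 uM Ran, 2 mM GTP, 0.2 uM RCC1); 45 min RT; FRET post-read, ex 430, em 486/530 nm.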
D3 ag – qHTS of D3 Dopamine Receptor Agonist: qHTS | D(3) dopamine receptor (Homo sapiens), P35462 | D3R DiscoveRx beta-arrestin cells, luminescence, 90 min | max activation, % | 410,000 compounds, 0.58% hits | AID 652048, 2013; in the data active means max activation above about 30%; further: 0% is about no effect
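Cells at 1500/well, incubated overnight, then treated with pinned compounds (dopamine as control) for 90 min at 37 degrees C. DiscoveRx reagent added for 30 - 60 minutes at room temperature; luminescence read.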
Rango complex inh – qHTS Assay for Inhibitors of Rango (Ran-regulated importin-beta cargo) - Importin beta complex formation. Rango CFP/YFP FRET sensor + importin beta, 45 min. Potency, µM (top dose mostly 92.2 µM), inactives show at the highest dose inhibition of complex formation. 340,000 compounds, 0.031% hits;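 further: potency means the concentration at half of the fitted maximal effect; 0% = DMSO wells and 100% = buffer wells lacking importin beta; nearly all actives have a fitted effect of over 15% in size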
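FRET biosensor (snurportin 1 IBB flanked by EYFP and cerulean), 50 nM, with compound 5 min, then 0.125 microM importin beta in PBS, 1 mM DTT, 0.02% Tween-20, 0.1% BSA. CFP/YFP ratio read after 45 min at room temperature; pre-read flags interference.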
* marks the source's active call; other numbers are inactive results; ? = inconclusive; . = no result given. Rows were chosen to be rich in hits. Some 2.9% of all compounds tested hit in one or more screens of this group. Unless noted, the call rests on the fitted dose curve.

SMILES	PTAP TSG101 blk	MmCpn inh	D3 antag	Rango dissoc inh	D3 ag	Rango complex inh
COCCCNc1ncnc2c1cnn2-c1ccc(F)cc1	.	.	.	.	8.4	.
COC(=O)Nc1cc([N+](=O)[O-])ccc1OC	-0.3%	-4.7%	8.8	28.9%	4.4	4.3%
CCN(CC)CCNC(=O)C1c2ccccc2C(=O)N(CCOC)C1c1ccc(F)cc1 (stereo unspecified)	-4.8%	1.0%	-61.6*	8.2%	-7.9	1.6%
CCOC(=O)c1cnc2ccc(OCC)cc2c1N1CCN(c2ccccc2)CC1	-10.7%	-4.4%	-65.2*	1.2%	-0.9	-0.4%
C=C1C(=C/C=C2\CCC[C@]3(C)[C@@H]([C@H](C)CCCC(C)C)CC[C@@H]23)C[C@@H](O)C[C@@H]1O	.	.	.	.	0.2	.
COc1cc(/C=N/NC(=O)c2cc(-c3ccccc3)nc3ccccc23)ccc1O	-2.7%	-0.8%	23.4	?	-9.1	?
CCOc1ccc(NC(=O)CN2CCN(c3ccc(F)cc3)CC2)cc1S(=O)(=O)N1CCCC1	.	.	-20.0	.	1.1	.
COc1ccc(CNC(=O)C2CCN(Cc3nc(-c4ccc(Cl)cc4)oc3C)CC2)cc1	.	.	.	.	3.6	.
COc1ccc(C(CNC(=O)c2cccc(S(=O)(=O)Nc3ccc(C)cc3)c2)N2CCCCC2)cc1 (stereo unspecified)	0.2%	0.0%	-63.9*	-9.2%	-32.7	?
Cc1cccc(N2CCN(C(=O)CS(=O)(=O)Cc3nc(-c4ccccc4C)oc3C)CC2C)c1 (stereo unspecified)	.	.	.	.	7.8	.
O=C(NCCC1=CCCCC1)c1ccc2c(c1)ncn2-c1ccc(F)c(F)c1	.	.	.	.	-12.3	.
COc1cc(/C=N/NC(=O)c2cnn3c(C)cc(-c4ccccc4)nc23)ccc1O	-11.1%	0.7%	0.0	-1.2%	47.1*	2.6%
S=c1sc2c(Cl)ncnc2n1-c1ccccc1	-5.8%	1.2%	-61.4*	-5.2%	-5.8	2.0%
CCn1ccnc1CNC(=O)c1ccc2oc(CCCc3ccccc3)nc2c1	-3.9%	1.9%	-51.4*	15.1%	-15.3	-1.8%
CCN(CC)c1ccc(NC(=O)c2ccc(Br)o2)c(C)c1	.	-3.1%	-73.2*	-1.7%	2.0	-2.3%
Cc1ccc(CNC(=O)[C@H]2O[C@@H](n3ccc(N)nc3=O)[C@H](O)[C@@H]2O)o1	.	.	-126.3*	.	-24.1	.
Nc1nc(-c2cccnc2)nc(N2CCCCC2)n1	-4.5%	0.0%	4.9	-10.2%	32.9*	7.2%
CCc1ccc(S(=O)(=O)c2cn(CC(=O)Nc3cccc(C)c3)c3ccc(Cl)cc3c2=O)cc1	.	.	.	.	3.7	.
COc1ccc(C(CNC(=O)COc2cc(C)ccc2Cl)N2CCCCC2)cc1 (stereo unspecified)	-4.4%	-0.4%	-58.5*	12.9%	-27.5	-0.6%
COc1ccccc1-n1c(=S)[nH]c2c(sc(=S)n2-c2ccccc2C)c1=O	-8.0%	2.2%	-77.7*	19.0%	56.3*	1.5%
CC(C)N1C(=O)S/C(=C\c2ccc(-c3ccc(Cl)c(C(=O)O)c3)o2)C1=O	-6.6%	0.4%	?	?	-3.1	?
Fc1ccccc1CN1CCN(c2ncccn2)CC1	1.4%	-0.7%	-2.1	11.2%	22.8	-0.8%
COC(=O)c1ccc(C2c3[nH]c4ccccc4c3C[C@H]3C(=O)N(C4CCN(Cc5ccccc5)CC4)CC(=O)N23)cc1 (stereo partly specified)	-5.8%	0.1%	-61.2*	-2.6%	-21.5	2.8%
